# Results reported in PubChem BioAssay (NCATS).
# Inconclusive results are not listed. Calls of active or inactive are those of the source. Unless noted, the call rests on the fitted dose curve; in most records, active means well fitted curve in either direction with a large enough effect (not every such curve was filed as active); inconclusive means small, poorly fitted or top-dose-only effect, or another doubt; inactive means flat fitted curve, though single readings scatter.
# Key:
# [1] = target: Lysosomal acid glucosylceramidase (Homo sapiens) (UniProt P04062); experiment: Glucocerebrosidase-p2 (AID 348; in the data active means potency below about 10 µM; further: potency means the concentration at half of the fitted maximal effect); conditions: purified GBA, blue fluorogenic substrate, 40 min
# Chain of Lysosomal acid glucosylceramidase (Homo sapiens) (P04062 whole entry, looked up): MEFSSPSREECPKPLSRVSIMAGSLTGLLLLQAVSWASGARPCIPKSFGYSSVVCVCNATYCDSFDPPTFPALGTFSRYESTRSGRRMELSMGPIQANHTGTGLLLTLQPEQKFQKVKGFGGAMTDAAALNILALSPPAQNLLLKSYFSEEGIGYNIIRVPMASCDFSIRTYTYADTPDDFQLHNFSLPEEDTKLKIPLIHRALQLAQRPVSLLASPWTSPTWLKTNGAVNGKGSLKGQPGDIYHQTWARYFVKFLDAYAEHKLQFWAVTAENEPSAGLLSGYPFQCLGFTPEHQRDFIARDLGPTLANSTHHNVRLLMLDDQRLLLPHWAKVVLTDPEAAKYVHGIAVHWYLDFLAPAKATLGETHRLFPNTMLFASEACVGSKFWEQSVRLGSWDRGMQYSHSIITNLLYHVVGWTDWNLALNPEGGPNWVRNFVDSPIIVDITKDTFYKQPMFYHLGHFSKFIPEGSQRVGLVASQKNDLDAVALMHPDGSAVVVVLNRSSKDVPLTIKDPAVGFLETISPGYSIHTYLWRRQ
# How it was run: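 Compounds titrated from 0.6 nM upwards against 0.2 nM enzyme in pH 5.9 citric acid/KH2PO4, taurocholate, tween-20; blue fluorogenic substrate 80 uM, 40 min room temperature, stopped and read Ex 365/Em 440 for AC50.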
# [2] = AP1 Signaling Pathway (AID 357); conditions: ME-180 AP-1-bla reporter, EGF-induced, beta-lactamase ratio, 5 h; at 7.69 µM (top of the series) unless noted; further: on the % scale 0 is the no-effect control and ±100 the full control effect
# How it was run: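 In this screen, ME-180 cells in Opti-MEM with 0.5% dialyzed FBS received EC50 EGF and compound titrations for 5 h. AP-1 reporter beta-lactamase was detected via CCF4 ratio, giving AC50 for positive and negative modulators.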
# [3] = target: Cytochrome P450 1A2 (Homo sapiens) (UniProt P05177); experiment: p450-cyp1a2 (AID 410; calls by dose curve; further: potency means the concentration at half of the fitted maximal effect;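 on activity change, negative = inhibition: -100% = full effect of reference inhibitor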); conditions: recombinant CYP1A2, luciferin-ME demethylation, luminescence; series mostly up to 57 µM
# Chain of Cytochrome P450 1A2 (Homo sapiens) (P05177 whole entry, looked up): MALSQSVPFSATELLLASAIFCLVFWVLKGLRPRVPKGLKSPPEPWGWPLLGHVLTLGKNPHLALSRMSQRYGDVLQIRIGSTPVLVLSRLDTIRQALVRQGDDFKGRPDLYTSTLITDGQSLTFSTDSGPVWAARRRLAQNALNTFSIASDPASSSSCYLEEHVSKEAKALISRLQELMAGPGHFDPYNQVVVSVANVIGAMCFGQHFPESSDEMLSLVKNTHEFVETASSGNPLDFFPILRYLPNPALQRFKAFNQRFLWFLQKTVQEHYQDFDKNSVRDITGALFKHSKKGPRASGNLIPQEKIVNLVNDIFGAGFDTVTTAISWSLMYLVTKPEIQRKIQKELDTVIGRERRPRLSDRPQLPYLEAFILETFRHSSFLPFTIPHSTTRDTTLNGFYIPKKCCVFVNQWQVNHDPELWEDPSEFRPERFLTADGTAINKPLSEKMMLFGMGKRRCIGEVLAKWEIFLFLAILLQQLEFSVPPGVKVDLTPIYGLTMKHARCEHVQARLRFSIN
# How it was run: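 20nM CYP1A2 with 100uM Luciferin-ME (at Km) in 100mM KPO4; compound preincubated 10 min, NADPH regeneration added, 60 min at room temperature. Luciferin quantified by luminescence after detection reagent; normalized to 57 uM furafylline.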
# [4] = Stat Signaling Pathway (AID 446); conditions: ME-180 SIE beta-lactamase reporter, IL-6 stimulated, 5 h; at 7.69 µM (top of the series) unless noted;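 further: ME-180 cervical cancer cells given 40 pM IL-6 alongside compound; SIE-controlled beta-lactamase reporter measured as 460/530 nm FRET emission ratio; on the % scale 0 is the no-effect control and ±100 the full control effect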
# How it was run: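 ME-180 cells carrying a SIE-driven beta-lactamase reporter are stimulated with 40 pM IL-6 for 5 h at 37C in the presence of compound. The 460/530 nm FRET substrate ratio is read after 2.5 h at RT. Data are normalised to 300 pM IL-6 and to 125 nM JAK inhibitor controls.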
# [5] = target: Glucocorticoid receptor (Homo sapiens) (UniProt P04150); experiment: GR-EFC Redistribution (AID 451; calls by dose curve; further: potency means the concentration at half of the fitted maximal effect); conditions: CHO-K1 GR-EFC translocation, beta-gal luminescence, 2 h
# Chain of Glucocorticoid receptor (Homo sapiens) (P04150 whole entry, looked up, the tested form may be a part): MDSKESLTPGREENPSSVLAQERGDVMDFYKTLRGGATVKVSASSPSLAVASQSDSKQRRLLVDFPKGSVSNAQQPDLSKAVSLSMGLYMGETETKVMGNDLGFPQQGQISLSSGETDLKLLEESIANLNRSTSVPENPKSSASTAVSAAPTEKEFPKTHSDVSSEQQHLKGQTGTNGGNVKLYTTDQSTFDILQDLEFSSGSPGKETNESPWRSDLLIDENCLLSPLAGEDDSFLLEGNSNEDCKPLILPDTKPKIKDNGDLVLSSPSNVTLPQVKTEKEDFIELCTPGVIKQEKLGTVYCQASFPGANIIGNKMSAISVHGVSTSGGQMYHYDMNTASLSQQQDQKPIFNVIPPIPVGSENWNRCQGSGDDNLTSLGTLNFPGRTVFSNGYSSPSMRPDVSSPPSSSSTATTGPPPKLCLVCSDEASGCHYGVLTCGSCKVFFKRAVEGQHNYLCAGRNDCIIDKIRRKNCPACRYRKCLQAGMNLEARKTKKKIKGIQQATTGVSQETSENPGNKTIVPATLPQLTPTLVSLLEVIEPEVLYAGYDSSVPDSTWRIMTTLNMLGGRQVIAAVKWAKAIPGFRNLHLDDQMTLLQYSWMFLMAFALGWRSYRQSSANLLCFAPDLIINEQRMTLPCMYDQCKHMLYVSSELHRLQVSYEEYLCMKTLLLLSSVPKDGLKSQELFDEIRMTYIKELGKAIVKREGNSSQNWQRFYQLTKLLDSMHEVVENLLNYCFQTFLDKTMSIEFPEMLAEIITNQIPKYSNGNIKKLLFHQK
# How it was run: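 CHO-K1 cells expressing nuclear EA and GR-ED fragments of b-gal; compounds titrated up to 46 uM final, 2 h at 37 C. GR nuclear translocation read as complemented b-gal luminescence after 1 h RT detection.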
# [6] = target: Mitogen-activated protein kinase 10 (Mus musculus) (UniProt Q61831); experiment: JNK3 AlphaScreen Assay (AID 530); conditions: JNK3 lysate, c-Jun phosphorylation; series mostly up to 57.1 µM;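 further: kinase came from lysate of stimulated human HepG2 cells; signal reports phosphorylation of biotinylated GST-cJun 1-79 at Ser73 with 10 µM ATP; on the % scale 0 is the no-effect control and ±100 the full control effect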
# How it was run: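 Pre-activated (IL-1β/TNFα) JNK3 in HepG2 lysates phosphorylates biotin-GST-cJun(1-79), 10 uM ATP; anti-phospho-cJun(Ser73) AlphaScreen read at room temperature, pH 7.6 Tris buffer. Compounds pre-incubated 15 min as titrations.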
# [7] = target: 3',5'-cyclic-AMP phosphodiesterase 4B (Homo sapiens) (UniProt Q07343); experiment: qHTS Assay for Inhibitors of PDE-IV (AID 607; active means well fitted activation curve with a large enough effect in the main read-out, with a control signal flat, not every such curve was filed as active; further: % of control where 0% means no effect); conditions: HEK293 ACTOne CNG channel cells, membrane potential fluorescence; series mostly up to 22.9 µM
# Chain of 3',5'-cyclic-AMP phosphodiesterase 4B (Homo sapiens) (Q07343 whole entry, looked up): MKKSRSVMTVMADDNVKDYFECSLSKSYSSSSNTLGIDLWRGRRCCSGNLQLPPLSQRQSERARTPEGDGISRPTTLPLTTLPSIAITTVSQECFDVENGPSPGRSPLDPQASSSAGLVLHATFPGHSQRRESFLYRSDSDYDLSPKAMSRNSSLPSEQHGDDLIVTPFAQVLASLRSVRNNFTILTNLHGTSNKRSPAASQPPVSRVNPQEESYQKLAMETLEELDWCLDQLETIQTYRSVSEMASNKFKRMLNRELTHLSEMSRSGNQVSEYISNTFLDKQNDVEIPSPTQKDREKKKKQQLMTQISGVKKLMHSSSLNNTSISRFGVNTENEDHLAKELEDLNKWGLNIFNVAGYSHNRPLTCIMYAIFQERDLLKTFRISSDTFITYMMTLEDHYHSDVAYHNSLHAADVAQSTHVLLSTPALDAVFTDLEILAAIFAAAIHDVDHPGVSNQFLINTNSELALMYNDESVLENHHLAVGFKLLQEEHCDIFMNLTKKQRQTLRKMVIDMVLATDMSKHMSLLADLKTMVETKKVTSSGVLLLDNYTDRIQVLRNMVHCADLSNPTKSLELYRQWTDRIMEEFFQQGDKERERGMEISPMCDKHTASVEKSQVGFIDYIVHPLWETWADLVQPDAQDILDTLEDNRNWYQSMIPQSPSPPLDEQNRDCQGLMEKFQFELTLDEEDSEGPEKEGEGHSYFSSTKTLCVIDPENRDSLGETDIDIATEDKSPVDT
# How it was run: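 HEK293 ACTOne cells with CNG channel (1000/well), endogenous PDE4; membrane potential dye, compounds up to 22.9 uM final. Fluorescence Ex 535/Em 590; RO 20-1724 (100 uM final) as reference.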
# [8] = target: Cytochrome P450 3A4 (Homo sapiens) (UniProt P08684); experiment: qHTS Assay for Inhibitors and Substrates of Cytochrome P450 3A4 (AID 884; active means well fitted curve in the direction sought with a large enough effect; an effect the other way counts as inactive or inconclusive; further: nearly all actives have a fitted effect of over 50% in size; further: potency means the concentration at half of the fitted maximal effect); conditions: recombinant CYP3A4, Luciferin-PPXE luminescence; series mostly up to 57.1 µM
# Chain of Cytochrome P450 3A4 (Homo sapiens) (P08684 whole entry, looked up): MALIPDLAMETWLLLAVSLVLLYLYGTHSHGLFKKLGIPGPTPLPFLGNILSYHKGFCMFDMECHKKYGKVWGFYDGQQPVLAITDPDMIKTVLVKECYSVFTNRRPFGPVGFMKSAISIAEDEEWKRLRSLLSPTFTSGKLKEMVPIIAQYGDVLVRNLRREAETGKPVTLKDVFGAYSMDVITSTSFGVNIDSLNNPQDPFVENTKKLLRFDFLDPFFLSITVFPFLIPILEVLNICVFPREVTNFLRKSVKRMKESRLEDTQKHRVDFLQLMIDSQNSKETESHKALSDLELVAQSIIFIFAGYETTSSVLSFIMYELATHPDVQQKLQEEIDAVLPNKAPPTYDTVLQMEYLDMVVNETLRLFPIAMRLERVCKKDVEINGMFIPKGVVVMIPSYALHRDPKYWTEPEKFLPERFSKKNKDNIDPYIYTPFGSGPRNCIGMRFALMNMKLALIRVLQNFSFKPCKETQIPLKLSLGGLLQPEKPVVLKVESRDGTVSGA
# How it was run: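 20 nM human CYP3A4 with 25 uM Luciferin-PPXE (at KM) in 200 mM KPO4, preincubated 10 min with compound; NADPH regeneration started a 60 min RT reaction. Luciferin detected by luminescence, normalized to 57 uM ketoconazole as full inhibition.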
# [9] = target: Cytochrome P450 3A4 (Homo sapiens) (UniProt P08684); experiment: qHTS Assay for Activators of Cytochrome P450 3A4 (AID 885; active means well fitted curve in the direction sought with a large enough effect; an effect the other way counts as inactive or inconclusive; further: nearly all actives have a fitted effect of over 65% in size; further: potency means the concentration at half of the fitted maximal effect); conditions: recombinant CYP3A4, Luciferin-PPXE luminescence, 60 min; series mostly up to 57.1 µM
# How it was run: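 Human CYP3A4 (20 nM) with Luciferin-PPXE at 25 uM (its KM) in 200 mM KPO4; 10 min compound preincubation, then NADPH regeneration and 60 min reaction at RT. Luciferin read by luminescence; normalized to 57 uM ketoconazole full inhibition.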
# [10] = qHTS Assay for Lipid Storage Modulators (AID 1519; calls by dose curve); conditions: Drosophila S3 cells, BODIPY lipid droplet/cell ratio, laser cytometry, cells loaded with oleic acid; for activity change, negative = inhibition: at 57.5 µM (top of the series)
# How it was run: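 Cells seeded at 5,000 per well were treated with compounds over a concentration series and loaded with oleic acid (400 uM, as added). Lipid droplet fluorescence (488 nm excitation, 500-530 nm channel) was read by laser-scanning cytometry and normalized to 20 uM Triacsin C.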
# [11] = Primary qHTS for small molecule stabilizers of the endoplasmic reticulum resident proteome: Secreted ER Calcium Modulated Protein (SERCaMP) assay (AID 1508630; active means well fitted curve in the direction sought with a large enough effect; an effect the other way counts as inactive or inconclusive; further: on the % scale 0 is the no-effect control and ±100 the full control effect); conditions: SH-SY5Y GLuc-SERCaMP (Gaussia luciferase released on ER calcium loss) secretion, thapsigargin, luminescence; series mostly up to 38.4 µM
# How it was run: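 GLuc-SERCaMP-expressing SH-SY5Y cells, pretreated 16 h with compound, are challenged with thapsigargin to empty ER calcium stores; after 4 h, coelenterazine is added directly to the medium and luminescence is imaged.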
# [12] = target: Cytochrome P450 2D6 (Homo sapiens) (UniProt P10635); experiment: qHTS Assay for Inhibitors and Substrates of Cytochrome P450 2D6 (AID 891; active means well fitted curve in the direction sought with a large enough effect; an effect the other way counts as inactive or inconclusive; further: potency means the concentration at half of the fitted maximal effect; nearly all actives have a fitted effect of over 60% in size); conditions: recombinant CYP2D6, luciferin-ME EGE luminescence; series mostly up to 57.1 µM
# Chain of Cytochrome P450 2D6 (Homo sapiens) (P10635 whole entry, looked up): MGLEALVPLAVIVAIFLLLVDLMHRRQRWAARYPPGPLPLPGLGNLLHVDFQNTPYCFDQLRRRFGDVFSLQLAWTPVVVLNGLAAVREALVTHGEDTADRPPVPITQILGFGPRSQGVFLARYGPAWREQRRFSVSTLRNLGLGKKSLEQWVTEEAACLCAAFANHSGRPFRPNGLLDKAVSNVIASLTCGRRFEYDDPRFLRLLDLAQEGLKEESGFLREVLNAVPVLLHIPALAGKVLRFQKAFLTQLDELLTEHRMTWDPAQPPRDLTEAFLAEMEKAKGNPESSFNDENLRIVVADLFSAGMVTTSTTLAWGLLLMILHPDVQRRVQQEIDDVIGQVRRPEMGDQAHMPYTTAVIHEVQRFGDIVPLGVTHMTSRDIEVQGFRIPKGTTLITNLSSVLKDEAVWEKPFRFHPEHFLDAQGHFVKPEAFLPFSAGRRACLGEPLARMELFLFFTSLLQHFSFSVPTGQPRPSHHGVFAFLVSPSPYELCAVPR
# How it was run: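 Human CYP2D6 (5 nM) with 30 uM Luciferin-ME EGE (at Km) in 100 mM KPO4, compound preincubated 10 min, then NADPH regeneration system for 60 min at room temperature. Luciferin read by luminescence; normalized to 1.43 uM quinidine.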
# [13] = target: Cytochrome P450 2C9 (Homo sapiens) (UniProt P11712); experiment: qHTS Assay for Inhibitors and Substrates of Cytochrome P450 2C9 (AID 883; active means well fitted curve in the direction sought with a large enough effect; an effect the other way counts as inactive or inconclusive; further: on the % scale 0 is the no-effect control and ±100 the full control effect; nearly all actives have a fitted effect of over 60% in size); conditions: recombinant CYP2C9, luciferin-H luminescence, 60 min; series mostly up to 57.1 µM
# Chain of Cytochrome P450 2C9 (Homo sapiens) (P11712 whole entry, looked up): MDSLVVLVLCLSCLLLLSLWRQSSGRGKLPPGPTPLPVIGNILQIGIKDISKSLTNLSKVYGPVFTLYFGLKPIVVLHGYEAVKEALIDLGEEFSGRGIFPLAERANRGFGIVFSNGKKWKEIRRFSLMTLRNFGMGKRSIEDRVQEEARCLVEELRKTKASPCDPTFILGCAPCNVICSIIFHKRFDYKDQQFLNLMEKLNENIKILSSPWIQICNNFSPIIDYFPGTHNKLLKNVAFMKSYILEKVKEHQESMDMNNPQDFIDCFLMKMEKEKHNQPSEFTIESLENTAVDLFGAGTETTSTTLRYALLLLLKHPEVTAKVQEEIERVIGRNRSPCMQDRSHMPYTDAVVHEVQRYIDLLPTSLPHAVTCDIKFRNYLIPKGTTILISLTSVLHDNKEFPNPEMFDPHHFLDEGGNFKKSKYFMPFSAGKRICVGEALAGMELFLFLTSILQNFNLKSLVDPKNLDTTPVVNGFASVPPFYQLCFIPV
# How it was run: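 Human CYP2C9 (10nM) with Luciferin-H at 100uM (its KM) in 25mM KPO4; compound preincubated 10 min at 37C, then NADPH regeneration for 60 min at 37C. Luciferin read by luminescence after detection reagent; normalized to 57uM sulphaphenazole as full inhibition.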
# [14] = target: Cytochrome P450 2C19 (Homo sapiens) (UniProt P33261); experiment: qHTS Assay for Inhibitors and Substrates of Cytochrome P450 2C19 (AID 899; active means well fitted curve in the direction sought with a large enough effect; an effect the other way counts as inactive or inconclusive; further: nearly all actives have a fitted effect of over 60% in size; further: potency means the concentration at half of the fitted maximal effect); conditions: recombinant CYP2C19, luciferin-H EGE luminescence; series mostly up to 57.1 µM
# Chain of Cytochrome P450 2C19 (Homo sapiens) (P33261 whole entry, looked up): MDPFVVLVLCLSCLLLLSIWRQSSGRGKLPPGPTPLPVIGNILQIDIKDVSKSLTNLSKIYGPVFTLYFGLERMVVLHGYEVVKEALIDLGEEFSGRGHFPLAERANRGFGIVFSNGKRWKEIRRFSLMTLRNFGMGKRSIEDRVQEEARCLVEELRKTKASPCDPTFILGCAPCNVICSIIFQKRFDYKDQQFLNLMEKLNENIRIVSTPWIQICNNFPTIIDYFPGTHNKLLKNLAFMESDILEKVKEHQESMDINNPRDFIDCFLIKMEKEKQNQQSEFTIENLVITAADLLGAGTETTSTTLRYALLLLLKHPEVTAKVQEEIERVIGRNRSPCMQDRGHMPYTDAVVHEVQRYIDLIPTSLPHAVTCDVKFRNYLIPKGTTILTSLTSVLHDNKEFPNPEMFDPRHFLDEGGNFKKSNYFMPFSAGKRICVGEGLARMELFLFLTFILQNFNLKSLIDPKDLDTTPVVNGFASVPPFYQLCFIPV
# How it was run: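 5 nM human CYP2C19 with 10uM Luciferin-H EGE (at KM) in 50mM KPO4, compound preincubated 10 min at 37C, then NADPH regeneration for 60 min at 37C. Luciferin read by luminescence after detection reagent; normalized to 57uM ketoconazole as full inhibition.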
# [15] = measured here: cell count channel max response
# [16] = measured here: lipid channel max response
Structure (SMILES),Potency [1],"activity change, negative = inhibition [2]",Potency [3],"activity, negative = inhibition [4]",Potency [5],Potency [6],Potency [7],Potency [8],Potency [9],"activity change, negative = inhibition [10]","max response [10, 15] [%]","max response [10, 16] [%]",outcome [11],Potency [12],Potency [13],Potency [14]
O=C(c1ccncc1)N1CCC2(CC1)CN(Cc1cc(C(F)(F)F)cc(C(F)(F)F)c1)C2,> 11.4 µM (inactive),-5.95% (inactive),inactive,-8.98% (inactive),> 46 µM (inactive),inactive,inactive,5.01 µM (active),inactive,0.924% (inactive),9.27,16.4,inactive,,,
c1ccc(-c2cccc(N3CCC4(CCNCC4)CC3)c2)cc1,> 11.4 µM (inactive),-2.96% (inactive),15.8 µM (active),-2.71% (inactive),> 46 µM (inactive),inactive,inactive,,inactive,2.27% (inactive),-17,-12.4,inactive,,,
O=C(c1ccco1)N1CCC2(CCN(Cc3ccccc3)CC2)CC1,> 11.4 µM (inactive),-4.92% (inactive),inactive,-6.84% (inactive),> 46 µM (inactive),inactive,inactive,inactive,20 µM (active),-0.6% (inactive),-0.833,1.54,inactive,3.98 µM (active),,
N#Cc1cccc(NC(=O)N2CCC3(CC2)CCN(C(=O)c2cccc(F)c2)CC3)c1,> 11.4 µM (inactive),-11.8% (inactive),inactive,-7.8% (inactive),> 46 µM (inactive),inactive,inactive,inactive,,5.01% (inactive),6.66,13.2,inactive,,,
Cn1cccc1C(=O)N1CCC2(CCCN(Cc3ccc(C#N)cc3)C2)CC1,> 11.4 µM (inactive),10.6% (inactive),12.6 µM (active),-1.12% (inactive),> 46 µM (inactive),inactive,inactive,,inactive,1.29% (inactive),17.2,18.2,inactive,,,
Cc1noc(C)c1C(=O)N1CCC2(CC1)CCN(c1ccncc1)CC2,> 11.4 µM (inactive),10.3% (inactive),inactive,8.12% (inactive),> 46 µM (inactive),inactive,inactive,,inactive,1.45% (inactive),9.32,12.2,inactive,,,
O=C(c1ccncc1)N1CCC2(CCN(Cc3ccncc3)CC2)CC1,> 11.4 µM (inactive),7.83% (inactive),inactive,-5.41% (inactive),> 46 µM (inactive),inactive,inactive,,inactive,4.23% (inactive),14.3,23.1,inactive,,,
N#Cc1ccc(CN2CCCC3(CCN(C(=O)c4ccncc4)CC3)C2)cc1,> 11.4 µM (inactive),-16.7% (inactive),inactive,1.22% (inactive),> 46 µM (inactive),inactive,inactive,,inactive,2.04% (inactive),4.42,7.34,inactive,,inactive,inactive
COC(=O)N1CCC2(CC1)CN(c1ccccc1)C2,> 11.4 µM (inactive),-2.49% (inactive),inactive,8.16% (inactive),> 46 µM (inactive),inactive,inactive,inactive,,-0.409% (inactive),4.45,2.93,inactive,,,6.31 µM (active)
Cn1cccc1C(=O)N1CCC2(CCN(Cc3nccs3)CC2)CC1,> 11.4 µM (inactive),-5.06% (inactive),inactive,-1.77% (inactive),> 46 µM (inactive),inactive,inactive,inactive,,-0.0655% (inactive),-3.13,-0.688,inactive,,,
O=C(c1csnn1)N1CCC2(CC1)CCN(c1ccncc1)CC2,> 11.4 µM (inactive),0.494% (inactive),inactive,0.543% (inactive),> 46 µM (inactive),inactive,inactive,,inactive,1.35% (inactive),6.68,10,inactive,,,
CC(C)CN1CCCC2(CCN(C(=O)c3cccc(F)c3)CC2)C1,> 11.4 µM (inactive),-3.93% (inactive),inactive,-0.516% (inactive),> 46 µM (inactive),inactive,inactive,,inactive,2.15% (inactive),18.6,24.2,inactive,,,
Cn1cccc1C(=O)N1CCC[C@@]2(CCN(C(c3ccccc3)c3ccccc3)C2)C1,> 11.4 µM (inactive),0.163% (inactive),20 µM (active),9.39% (inactive),> 46 µM (inactive),inactive,inactive,,inactive,0.948% (inactive),10.5,14.1,inactive,,,
O=C(Oc1ccccc1)N1CCC2(CC1)CN(c1ccccn1)C2,> 11.4 µM (inactive),5.21% (inactive),inactive,-0.424% (inactive),> 46 µM (inactive),inactive,inactive,inactive,15.8 µM (active),7.94% (inactive),3.44,13.9,inactive,,,
